Calls of active or inactive are those of the source. How the source made its calls: active means hit-call score of the fitted dose curve at least 0.9, where 1 is the maximum; inactive means score below 0.9.
Read-out: JUN Transcription Factor, JUN (gene 3725)
Experiment: LTEA_HepaRG_JUN: Life Technologies and Expression Analysis (LTEA) Assay for JUN Transcription Factor using HepaRG (AID 2283513)
Conditions: mRNA level, 48 h; actives raise or lower the signal
Procedure: LTEA_HepaRG is a cell based, multiplexed-readout assay that uses HepaRG, a human liver cell line, with measurements taken at 48 hours after chemical dosing on a 96-well plate.LTEA_HepaRG_JUN is one of 102 assay component(s) measured in the LTEA HepaRG cell culture assay. It is a marker of Cell proliferation, survival, death.Data from the assay component LTEA_HepaRG_JUN was analyzed into 1 endpoint. This assay endpoint, LTEA_HepaRG_JUN, was analyzed with bidirectional fitting relative to DMSO as the negative control and baseline of activity. Using a type of inducible reporter, measures of mRNA induction for gain or loss-of-signal activity can be used to understand regulation of transcription factor activity. To generalize the intended target to other relatable targets, this assay endpoint is annotated to the dna binding intended target family, where the subfamily is basic leucine zipper.
A total of 1060 chemcials from the ToxCast library were tested in eight-point concentration-response experiments. Cell culture and cytotoxicity assays were conducted at Thermo Fisher Scientific's Custom Services facility (Madison, WI). A single lot of human HepaRG cells (Thermo Fisher Scientific, Frederick, MD) was used for the cell culture experiments. 96-well format collagen type I coated plates of human HepaRG cells were prepared using established methods. Briefly, cryopreserved HepaRG cells were thawed, plated at a density of approximately 100,000 cells/well in HepaRG Thaw, Plate, and General Purpose media (HPRG770, Thermo Fisher Scientific), and incubated for 48 hours. 0.5% DMSO was selected as vehicle control to balance the requisite need of DMSO in HepaRG cultures to maintain differentiation (for example, baseline metabolism, proportions of hepatocytes vs. cholangiocytes), while enabling further hepatic receptor pathway activation (for example, PXR and CAR) in response to chemical exposure. 48 hours after plating, the culture medium was replaced with HepaRG Serum-Free Incudtion Media. Cells were exposed to each test chemical in duplicate and maintained in CO2 incubators for another 48 hours. Chemical plates were thawed to room temperature and 200x concentrations of treatment groups were prepared. 8-point conentration-reponse curves were made with the highest exposure at 100 uM, followed by half-log dilutions, all in 0.5% DMSO. Each test plate contained variouse controls, induction positive controls (1mM phenobarbital), cytotoxicity positive controls ([…] aflatoxin B1), vehicle controls (0.5% DMSO), and total lysis controls (0.5% DMSO). Cell morphology images were taken using an Essen IncuCyte FLR automated microscope, with six 96-well plates imaged in about 24 minutes. Images were captured and exported and JPEG files. Spent culture media was transfered to black-well plates for the LDH assay, and remaining media was sorted at -80 C for later use. Cells were treated with RLT buffer and frozen until shipped for gene expression analysis. Total RNA was isolated from the cell suspension in 75 uL of Buffer RLT (Qiagen, Germantown, MD 20874) by Quintiles/Expression Analysis (Durham, NC) using a custom isolation procedure. Total RNA from each plate well was transferred to a preamplification plate. Fluidigm's 96.96 Dynamic ArrayTM (Fluidigm, Amsterdam, the Netherlands) technology was used for gene expression analyses by quantitative reverse transcription polymerase chain reaction (qRT-PCR, performed by Quintiles/Expression Analysis, Durham, NC)89. Standard TaqManTM Assays (Applied Biosystems/ThermoFisher Scientific, Foster City, CA) were used to assess the expression of 93 genes selected based on their selectivity and sensitivity to important hepatic receptors known to be modulated by environmental chemicals; importance in human hepatocyte functionality; and hepatotoxicity. […]

**Q.** With `CSc1nnc(C(C)(C)C)c(=O)n1N` as the compound, how does the outcome read?
**A.** inactive

**Q.** With `CCCOc1nn(C(=O)NS(=O)(=O)c2ccccc2C(=O)OC)c(=O)n1C` as the compound, how does the outcome read?
**A.** inactive

**Q.** For `CCCCSP(=O)(SCCCC)SCCCC`, which outcome is on record?
**A.** inactive

**Q.** `C#CC(C)(C)NC(=O)c1cc(Cl)cc(Cl)c1` was tested. Which outcome did it give?
**A.** inactive

**Q.** `CC1=NNC(=O)N(/N=C/c2cccnc2)C1` was tested. Which outcome did it give?
**A.** inactive

**Q.** For `CN(C)C(=O)Nc1cccc(C(F)(F)F)c1`, which outcome is on record?
**A.** inactive

**Q.** How did the outcome turn out when `CON=C(C(=O)OC)c1ccccc1CON=C(C)c1cccc(C(F)(F)F)c1` was run?
**A.** inactive

**Q.** How did the outcome turn out when `CCCCOC(=O)c1ccccc1C(=O)O` was run?
**A.** inactive

**Q.** How did the outcome turn out when `CCOP(=S)(OCC)Oc1cc(C)nc(C(C)C)n1` was run?
**A.** inactive

**Q.** Which outcome does the source give for `CNC(=O)ON=C(SC)C(=O)N(C)C` here?
**A.** inactive

**Q.** `CCCSP(=O)(OCC)Oc1ccc(Br)cc1Cl` (stereo not given) was tested. Which outcome did it give?
**A.** inactive

**Q.** With `CCCCOC(=O)[C@@H](C)Oc1ccc(Oc2ccc(C#N)cc2F)cc1` as the compound, how does the outcome read?
**A.** inactive

**Q.** For `CCCCN(CC)c1c([N+](=O)[O-])cc(C(F)(F)F)cc1[N+](=O)[O-]`, which outcome is on record?
**A.** inactive

**Q.** For `CN1COCN(Cc2cnc(Cl)s2)C1=N[N+](=O)[O-]`, which outcome is on record?
**A.** inactive

**Q.** For `CC(COc1ccc(Oc2ccccc2)cc1)Oc1ccccn1` (stereo not given), which outcome is on record?
**A.** inactive

**Q.** How did the outcome turn out when `CC(Oc1cccc(Cl)c1)C(=O)O` (stereo not given) was run?
**A.** inactive

**Q.** How did the outcome turn out when `FC(F)C(F)(F)OCC(Cn1cncn1)c1ccc(Cl)cc1Cl` (stereo not given) was run?
**A.** inactive

**Q.** How did the outcome turn out when `C[N+]1(C)CCCCC1` was run?
**A.** inactive

**Q.** For `CC(C1CC1)C(O)(Cn1cncn1)c1ccc(Cl)cc1` (stereo not given), which outcome is on record?
**A.** inactive

**Q.** Which outcome does the source give for `CCOP(=S)(Oc1cnc(C(C)(C)C)nc1)OC(C)C` (stereo not given) here?
**A.** inactive

**Q.** With `CNC(=O)ON=C(C)SC` as the compound, how does the outcome read?
**A.** inactive

**Q.** For `Nc1c(Cl)cc([N+](=O)[O-])cc1Cl`, which outcome is on record?
**A.** inactive

**Q.** For `CCOP(=S)(OCC)SCCSCC`, which outcome is on record?
**A.** inactive

**Q.** With `CNc1cnn(-c2cccc(C(F)(F)F)c2)c(=O)c1Cl` as the compound, how does the outcome read?
**A.** inactive

**Q.** `COP(=O)(OC)OC(Br)C(Cl)(Cl)Br` (stereo not given) was tested. Which outcome did it give?
**A.** inactive

**Q.** `CN(C)NC(=O)CCC(=O)O` was tested. Which outcome did it give?
**A.** inactive

**Q.** `O=[N+]([O-])c1cc(C(F)(F)F)c(Cl)c([N+](=O)[O-])c1Nc1ncc(C(F)(F)F)cc1Cl` was tested. Which outcome did it give?
**A.** inactive

**Q.** How did the outcome turn out when `CNC(=O)Oc1cccc2c1OC(C)(C)O2` was run?
**A.** inactive

**Q.** For `CCc1cccc(C)c1N(C(=O)CCl)C(C)COC` (stereo not given), which outcome is on record?
**A.** inactive

**Q.** Which outcome does the source give for `CCCSP(=O)(OCC)SCCC` here?
**A.** inactive

**Q.** Which outcome does the source give for `CCc1cccc(CC)c1N(COC)C(=O)CCl` here?
**A.** inactive

**Q.** For `CCOP(=O)(OCC)Oc1cc(C)nc(C(C)C)n1`, which outcome is on record?
**A.** inactive

**Q.** Which outcome does the source give for `N#CSCSC#N` here?
**A.** inactive

**Q.** How did the outcome turn out when `Cc1nn(-c2cc(NS(C)(=O)=O)c(Cl)cc2Cl)c(=O)n1C(F)F` was run?
**A.** inactive

**Q.** Which outcome does the source give for `CN(C)[C@@H]1C(=O)C(C(N)=O)=C(O)[C@@]2(O)C(=O)C3=C(O)c4c(O)cccc4[C@@](C)(O)[C@H]3[C@H](O)[C@@H]12` here?
**A.** inactive

**Q.** Which outcome does the source give for `COc1cccc(C(=O)NN(C(=O)c2cc(C)cc(C)c2)C(C)(C)C)c1C` here?
**A.** inactive

**Q.** How did the AC50 turn out when `CC[C@H](C)[C@H]1O[C@]2(C=C[C@@H]1C)C[C@@H]1C[C@@H](C/C=C(\C)[C@@H](O[C@H]3C[C@H](OC)[C@@H](O[C@H]4C[C@H](OC)[C@@H](NC)[C@H](C)O4)[C@H](C)O3)[C@@H](C)/C=C/C=C3\CO[C@@H]4[C@H](O)C(C)=C[C@@H](C(=O)O1)[C@]34O)O2` was run?
**A.** 26.5 µM (active)

**Q.** How did the outcome turn out when `CCOP(=O)(SC(C)CC)N1CCSC1=O` (stereo not given) was run?
**A.** inactive

**Q.** How did the outcome turn out when `CCOP(=S)(OCC)Oc1ccc2c(C)c(Cl)c(=O)oc2c1` was run?
**A.** inactive

**Q.** With `CC(C)N(C(=O)SCC(Cl)=C(Cl)Cl)C(C)C` as the compound, how does the outcome read?
**A.** inactive

From PubChem BioAssay (EPA / NIEHS)
